Details in all cases: mRNA level, 48 h; actives raise or lower the signal
Read-out in test [1]: Nuclear factor NF-kappa-B p105 subunit (Homo sapiens) (UniProt P19838)
As to the kind of experiment: LTEA_HepaRG_NFKB1: Life Technologies and Expression Analysis (LTEA) Assay for Nuclear Factor Kappa B Subunit 1 (NFKB1) using HepaRG (AID 2283521). The method in brief:
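Differentiated human HepaRG cells were exposed for 48 h in serum-free induction medium to eight concentrations (top 100 uM, half-log steps, 0.5% DMSO), in duplicate. NFKB1 mRNA was measured by TaqMan qRT-PCR, normalized to ACTB/GAPDH/POLR2A, and fitted bidirectionally against DMSO.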

Read-out in test [2]: Protein phosphatase 2A (PPP2R4), PTPA (gene 5524)
The test can be described thus: LTEA_HepaRG_PPP2R4: Life Technologies and Expression Analysis (LTEA) Assay for Protein phosphatase 2A (PPP2R4) using HepaRG (AID 2283522). In short, it runs like this: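 Differentiated HepaRG cells in serum-free induction medium were exposed in duplicate for 48 h to eight concentrations, top 100 uM with half-log dilutions, in 0.5% DMSO. PPP2R4 mRNA was quantified by TaqMan qRT-PCR, normalized to ACTB, GAPDH and POLR2A.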

Read-out in test [3]: Phosphatase and tensin (PTEN), PTEN (gene 5728)
As to the kind of experiment: LTEA_HepaRG_PTEN: Life Technologies and Expression Analysis (LTEA) Assay for Phosphatase and tensin (PTEN) using HepaRG (AID 2283523). The method in brief:
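Differentiated human HepaRG cells, plated 48 h then switched to serum-free induction medium, were exposed in duplicate for 48 h to eight half-log concentrations up to 100 uM in 0.5% DMSO. PTEN mRNA measured by TaqMan qRT-PCR, normalized to ACTB/GAPDH/POLR2A, bidirectional fit versus DMSO.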

Read-out in test [4]: solute carrier (SLC22A1), SLC22A1 (gene 6580)
The test can be described thus: LTEA_HepaRG_SLC22A1: Life Technologies and Expression Analysis (LTEA) Assay for solute carrier (SLC22A1) using HepaRG (AID 2283524). The method in brief: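 Human HepaRG cells were plated 48 h, switched to serum-free induction medium, then exposed in duplicate for 48 h to 8-point half-log series from 100 uM in 0.5% DMSO. SLC22A1 mRNA measured by qRT-PCR, normalized to ACTB/GAPDH/POLR2A, fitted bidirectionally versus DMSO.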

Read-out in test [5]: Pyruvate Dehydrogenase Kinase 4 (PDK4), PDK4 (gene 5166)
As to the kind of experiment: LTEA_HepaRG_PDK4: Life Technologies and Expression Analysis (LTEA) Assay for Pyruvate Dehydrogenase Kinase 4 (PDK4) using HepaRG (AID 2283525). In short, it runs like this: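 Differentiated human HepaRG cells, pre-cultured 48 h, were exposed in duplicate for 48 h in serum-free induction medium to eight half-log concentrations up to 100 uM in 0.5% DMSO. PDK4 mRNA was quantified by qRT-PCR, normalized to ACTB, GAPDH and POLR2A, bidirectional fitting versus DMSO.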

Read-out in test [6]: Nuclear factor erythroid 2-related factor 2 (Homo sapiens) (UniProt Q16236)
As to the kind of experiment: LTEA_HepaRG_NFE2L2: Life Technologies and Expression Analysis (LTEA) Assay for Nuclear factor erythroid 2-related factor 2 (NFE2L2) Transcription Factor using HepaRG (AID 2283527).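 On outcome: TaqMan qRT-PCR transcript level normalised to ACTB GAPDH and POLR2A housekeeping genes.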 The method in brief: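 Differentiated human HepaRG cells in serum-free induction medium were exposed for 48 h to eight concentrations (top 100 uM, half-log dilutions, 0.5% DMSO), in duplicate. NFE2L2 mRNA was quantified by TaqMan qRT-PCR, normalized to ACTB, GAPDH and POLR2A, with bidirectional fitting versus DMSO.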

Read-out in test [7]: succinate dehydrogenase complex iron sulfur subunit B (SDHB), SDHB (gene 6390)
As to the kind of experiment: LTEA_HepaRG_SDHB: Life Technologies and Expression Analysis (LTEA) Assay for succinate dehydrogenase complex iron sulfur subunit B (SDHB) using HepaRG (AID 2283528). The method in brief: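 HepaRG, 48 h exposure, 8-pt half-log series from 100 uM in 0.5% DMSO, duplicates. Readout: SDHB mRNA by Fluidigm qRT-PCR vs housekeeping genes; bidirectional fit relative to DMSO.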

Read-out in test [8]: Signal transducer and activator of transcription 3 (Homo sapiens) (UniProt P40763)
As to the kind of experiment: LTEA_HepaRG_STAT3: Life Technologies and Expression Analysis (LTEA) Assay for Signal transducer and activator of transcription (STAT3) using HepaRG (AID 2283529). In short, it runs like this:
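Differentiated human HepaRG cells in serum-free induction medium were exposed in duplicate for 48 h to eight half-log concentrations up to 100 uM in 0.5% DMSO. STAT3 mRNA was quantified by TaqMan qRT-PCR, normalized to ACTB, GAPDH and POLR2A, and fitted bidirectionally against DMSO.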

Read-out in test [9]: solute carrier (SLCO1B1), SLCO1B1 (gene 10599)
The test can be described thus: LTEA_HepaRG_SLCO1B1: Life Technologies and Expression Analysis (LTEA) Assay for solute carrier (SLCO1B1) using HepaRG (AID 2283530). The method in brief: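 SLCO1B1 transcript levels were quantified by TaqMan qRT-PCR using three housekeeping genes for normalization. This followed 48 h chemical exposure (100 uM top, half-log, 8 points, 0.5% DMSO) of HepaRG liver cells, with gain or loss fitted relative to DMSO.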

Read-out in test [10]: sulfotransferase 2A1 (SULT2A1), SULT2A1 (gene 6822)
As to the kind of experiment: LTEA_HepaRG_SULT2A1: Life Technologies and Expression Analysis (LTEA) Assay for sulfotransferase 2A1 (SULT2A1) using HepaRG (AID 2283531). In short, it runs like this:
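Expression change of SULT2A1, by qRT-PCR with three housekeeping-gene normalization, was scored bidirectionally versus DMSO. Cells: differentiated HepaRG, dosed in duplicate for 48 h across 8 points, highest 100 µM, half-log dilution, 0.5% DMSO.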

Read-out in test [11]: Transforming Growth Factor (TGFA), TGFA (gene 7039)
The test can be described thus: LTEA_HepaRG_TGFA: Life Technologies and Expression Analysis (LTEA) Assay for Transforming Growth Factor (TGFA) using HepaRG (AID 2283532). In short, it runs like this:
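Differentiated human HepaRG cells, plated 48 h then switched to serum-free induction medium, were exposed in duplicate for 48 h to 8-point half-log series from 100 uM in 0.5% DMSO. TGFA mRNA measured by qRT-PCR, normalized to ACTB/GAPDH/POLR2A, bidirectional fit versus DMSO.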

Read-out in test [12]: Transforming Growth Factor (TGFB1), TGFB1 (gene 7040)
As to the kind of experiment: LTEA_HepaRG_TGFB1: Life Technologies and Expression Analysis (LTEA) Assay for Transforming Growth Factor (TGFB1) Transporter using HepaRG (AID 2283533). In short, it runs like this: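 TGFB1 transcript measured by qRT-PCR with normalisation to three housekeeping genes (ACTB, GAPDH, POLR2A); human HepaRG line treated in duplicate for 48 hr with an 8-point series topping at 100 uM, 0.5% DMSO vehicle, bidirectionally fitted.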

Read-out in another test: TIMP1, TIMP1 (gene 7076)
As to the kind of experiment: LTEA_HepaRG_TIMP1: Life Technologies and Expression Analysis (LTEA) Assay for TIMP1 using HepaRG (AID 2283534).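 On outcome: TaqMan qRT-PCR signal normalized to ACTB GAPDH and POLR2A housekeeping genes.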 The method in brief:
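Bidirectional change in TIMP1 transcript versus 0.5% DMSO, measured by TaqMan qRT-PCR with three housekeeping genes for normalization. HepaRG human liver cells dosed 48 h in duplicate, top concentration 100 uM with half-log dilutions.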

Read-out in test [13]: Tumor necrosis factor receptor 1 (TNFRSF1A), TNFRSF1A (gene 7132)
The test can be described thus: LTEA_HepaRG_TNFRSF1A: Life Technologies and Expression Analysis (LTEA) Assay for Tumor necrosis factor receptor 1 (TNFRSF1A) using HepaRG (AID 2283535). The method in brief:
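mRNA measured by qRT-PCR (TaqMan, Fluidigm arrays) against ACTB/GAPDH/POLR2A housekeepers after 48 h chemical exposure of HepaRG cells. Top concentration 100 uM, half-log 8-point series, duplicates; vehicle 0.5% DMSO, both fit directions.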

Read-out in test [14]: Thyroid Hormone Responsive (THRSP), THRSP (gene 7069)
As to the kind of experiment: LTEA_HepaRG_THRSP: Life Technologies and Expression Analysis (LTEA) Assay for Thyroid Hormone Responsive (THRSP) using HepaRG (AID 2283536). The method in brief: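 Differentiated human HepaRG cells were exposed in duplicate for 48 h in serum-free induction medium to eight concentrations (top 100 uM, half-log steps, 0.5% DMSO). Expression was quantified by TaqMan qRT-PCR, normalized to ACTB, GAPDH and POLR2A, with bidirectional fitting against DMSO.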

Read-out in test [15]: Cellular tumor antigen p53 (Homo sapiens) (UniProt P04637)
The test can be described thus: LTEA_HepaRG_TP53: Life Technologies and Expression Analysis (LTEA) Assay for Tumor Protein P53 (TP53) using HepaRG (AID 2283537). The method in brief:
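HepaRG, 48 h exposure, top 100 uM, half-log 8-point, 0.5% DMSO vehicle, duplicates. Read: TP53 mRNA by TaqMan qRT-PCR, normalised to ACTB/GAPDH/POLR2A; bidirectional fit vs DMSO.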

Read-out in test [16]: UDP glucuronosyltransferase (UGT1A1), UGT1A1 (gene 54658)
As to the kind of experiment: LTEA_HepaRG_UGT1A1: Life Technologies and Expression Analysis (LTEA) Assay for UDP glucuronosyltransferase (UGT1A1) using HepaRG (AID 2283538). The method in brief:
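Differentiated human HepaRG cells in serum-free induction medium were exposed in duplicate for 48 h to eight half-log concentrations up to 100 uM in 0.5% DMSO. UGT1A1 mRNA was quantified by TaqMan qRT-PCR, normalized to ACTB, GAPDH and POLR2A, and fitted bidirectionally against DMSO.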

Read-out in test [17]: UDP glucuronosyltransferase (UGT1A6), UGT1A6 (gene 54578)
The test can be described thus: LTEA_HepaRG_UGT1A6: Life Technologies and Expression Analysis (LTEA) Assay for UDP glucuronosyltransferase (UGT1A6) using HepaRG (AID 2283539). In short, it runs like this: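 Expression was quantified by TaqMan qRT-PCR on Fluidigm arrays with ACTB/GAPDH/POLR2A normalization and bidirectional fitting against 0.5% DMSO. HepaRG cells (~100,000/well) were treated in duplicate for 48 h at eight half-log concentrations up to 100 uM in serum-free induction medium.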

Read-out in test [18]: Paternally Expressed 10 (PEG10), PEG10 (gene 23089)
As to the kind of experiment: LTEA_HepaRG_PEG10: Life Technologies and Expression Analysis (LTEA) Assay for Paternally Expressed 10 (PEG10) using HepaRG (AID 2283520). The method in brief: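 Differentiated HepaRG cells, plated 48 h then switched to serum-free induction medium, were exposed in duplicate for 48 h to eight half-log concentrations topping at 100 uM in 0.5% DMSO. PEG10 mRNA was quantified by TaqMan qRT-PCR, normalised to ACTB, GAPDH and POLR2A.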

Read-out in test [19]: NAD(P)H dehydrogenase [quinone] 1 (NQO1), NQO1 (gene 1728)
As to the kind of experiment: LTEA_HepaRG_NQO1: Life Technologies and Expression Analysis (LTEA) Assay for NAD(P)H dehydrogenase [quinone] 1 (NQO1) using HepaRG (AID 2283526). The method in brief:
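Differentiated HepaRG cells, plated 48 h and then switched to serum-free induction medium, were exposed in duplicate for 48 h to 8-point half-log concentrations up to 100 uM in 0.5% DMSO. mRNA measured by qRT-PCR, normalized to ACTB, GAPDH, POLR2A; bidirectional fit versus DMSO.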

Here are results for 3 compounds from PubChem BioAssay (EPA / NIEHS).

Each structure is given as a SMILES string. Calls of active or inactive are those of the source. How the source made its calls: active means hit-call score of the fitted dose curve at least 0.9, where 1 is the maximum; inactive means score below 0.9.

Nuclear factor erythroid 2-related factor 2 (Homo sapiens), sequence (Q16236 whole entry, looked up): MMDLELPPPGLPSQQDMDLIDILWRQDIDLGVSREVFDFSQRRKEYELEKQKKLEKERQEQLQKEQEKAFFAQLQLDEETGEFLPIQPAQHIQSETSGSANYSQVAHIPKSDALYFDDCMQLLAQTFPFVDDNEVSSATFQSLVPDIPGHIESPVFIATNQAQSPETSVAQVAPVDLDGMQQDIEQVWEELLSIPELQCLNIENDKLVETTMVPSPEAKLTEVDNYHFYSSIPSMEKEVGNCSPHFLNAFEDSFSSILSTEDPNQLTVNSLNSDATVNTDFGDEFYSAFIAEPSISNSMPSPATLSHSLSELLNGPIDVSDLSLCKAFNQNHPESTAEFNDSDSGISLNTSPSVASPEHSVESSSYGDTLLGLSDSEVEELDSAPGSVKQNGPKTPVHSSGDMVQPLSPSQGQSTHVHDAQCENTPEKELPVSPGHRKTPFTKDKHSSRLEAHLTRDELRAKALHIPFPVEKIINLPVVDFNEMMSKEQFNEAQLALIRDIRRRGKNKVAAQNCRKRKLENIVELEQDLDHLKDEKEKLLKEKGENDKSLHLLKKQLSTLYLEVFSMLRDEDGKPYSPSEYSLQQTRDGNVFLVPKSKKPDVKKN
Cellular tumor antigen p53 (Homo sapiens), sequence (P04637 whole entry, looked up): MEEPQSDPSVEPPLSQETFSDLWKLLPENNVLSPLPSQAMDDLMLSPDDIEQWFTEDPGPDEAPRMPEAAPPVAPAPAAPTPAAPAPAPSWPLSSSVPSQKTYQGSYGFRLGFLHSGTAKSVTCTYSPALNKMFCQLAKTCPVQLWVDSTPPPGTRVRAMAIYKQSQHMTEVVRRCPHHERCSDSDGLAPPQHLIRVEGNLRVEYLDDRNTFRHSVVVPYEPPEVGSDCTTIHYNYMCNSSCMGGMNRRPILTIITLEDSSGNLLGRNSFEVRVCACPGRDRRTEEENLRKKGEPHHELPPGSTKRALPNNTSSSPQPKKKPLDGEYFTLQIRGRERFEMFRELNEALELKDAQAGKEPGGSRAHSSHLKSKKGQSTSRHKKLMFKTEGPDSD
Nuclear factor NF-kappa-B p105 subunit (Homo sapiens), sequence (P19838 whole entry, looked up): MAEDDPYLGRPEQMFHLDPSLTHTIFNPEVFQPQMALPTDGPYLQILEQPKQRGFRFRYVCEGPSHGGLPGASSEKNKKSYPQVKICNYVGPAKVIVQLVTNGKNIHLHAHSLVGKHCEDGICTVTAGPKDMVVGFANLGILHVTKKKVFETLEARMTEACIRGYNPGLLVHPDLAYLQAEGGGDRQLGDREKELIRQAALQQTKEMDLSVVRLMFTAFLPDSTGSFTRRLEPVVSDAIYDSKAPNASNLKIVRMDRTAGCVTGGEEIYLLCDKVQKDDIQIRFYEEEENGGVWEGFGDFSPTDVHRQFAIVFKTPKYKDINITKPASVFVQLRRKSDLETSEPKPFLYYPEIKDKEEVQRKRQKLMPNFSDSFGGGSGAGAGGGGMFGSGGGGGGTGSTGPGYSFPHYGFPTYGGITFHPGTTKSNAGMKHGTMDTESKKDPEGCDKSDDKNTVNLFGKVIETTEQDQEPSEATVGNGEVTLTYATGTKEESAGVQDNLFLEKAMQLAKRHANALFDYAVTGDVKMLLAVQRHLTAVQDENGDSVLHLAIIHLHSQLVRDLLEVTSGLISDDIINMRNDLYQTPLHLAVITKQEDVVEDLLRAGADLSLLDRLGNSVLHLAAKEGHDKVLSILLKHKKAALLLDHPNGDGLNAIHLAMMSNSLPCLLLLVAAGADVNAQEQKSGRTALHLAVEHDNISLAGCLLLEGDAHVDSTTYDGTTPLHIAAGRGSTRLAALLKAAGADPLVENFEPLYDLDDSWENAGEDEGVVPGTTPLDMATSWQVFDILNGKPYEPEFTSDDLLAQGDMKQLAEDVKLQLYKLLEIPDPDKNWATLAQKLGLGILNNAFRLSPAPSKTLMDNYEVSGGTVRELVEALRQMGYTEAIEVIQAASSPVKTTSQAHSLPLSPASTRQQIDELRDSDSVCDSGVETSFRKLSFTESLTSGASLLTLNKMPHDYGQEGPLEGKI
Signal transducer and activator of transcription 3 (Homo sapiens), sequence (P40763 whole entry, looked up): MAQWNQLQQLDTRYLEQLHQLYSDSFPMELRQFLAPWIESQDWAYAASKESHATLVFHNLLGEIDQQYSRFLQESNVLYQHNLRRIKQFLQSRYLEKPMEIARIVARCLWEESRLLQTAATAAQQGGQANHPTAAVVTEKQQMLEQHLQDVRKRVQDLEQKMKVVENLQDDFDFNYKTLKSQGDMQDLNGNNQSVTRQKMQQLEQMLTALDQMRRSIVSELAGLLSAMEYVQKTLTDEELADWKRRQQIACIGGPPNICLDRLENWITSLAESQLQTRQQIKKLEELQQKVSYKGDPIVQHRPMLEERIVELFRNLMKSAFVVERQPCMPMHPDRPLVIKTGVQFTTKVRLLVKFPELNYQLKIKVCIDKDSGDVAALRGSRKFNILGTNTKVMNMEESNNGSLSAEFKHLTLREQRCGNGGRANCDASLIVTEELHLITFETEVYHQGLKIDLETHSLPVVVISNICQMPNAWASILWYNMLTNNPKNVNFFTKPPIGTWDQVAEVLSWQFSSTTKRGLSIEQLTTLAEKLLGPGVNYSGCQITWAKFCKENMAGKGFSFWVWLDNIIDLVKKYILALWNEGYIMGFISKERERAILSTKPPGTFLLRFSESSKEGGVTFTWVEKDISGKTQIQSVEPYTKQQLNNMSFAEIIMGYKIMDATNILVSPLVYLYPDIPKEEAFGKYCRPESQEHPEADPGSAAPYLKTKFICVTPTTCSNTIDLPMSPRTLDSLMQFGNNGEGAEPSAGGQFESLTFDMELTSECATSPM

For `CO[C@H]1/C=C/O[C@@]2(C)Oc3c(C)c(O)c4c(O)c(c(/C=N/N5CCN(C)CC5)c(O)c4c3C2=O)NC(=O)/C(C)=C\C=C\[C@H](C)[C@H](O)[C@@H](C)[C@@H](O)[C@@H](C)[C@H](OC(C)=O)[C@@H]1C`, the compound was classed as inactive in [1], in test [2], in test [3], in test [4], in [5] and in [6]. The outcome in test [7] was “inactive”; in test [9], “inactive”; in [10], “inactive”; in test [11] it was “inactive”; in test [12], “inactive”; with TIMP1, TIMP1 (gene 7076), “inactive”. For the same compound, the compound was called inactive in [13], in [15] and in test [17]. In addition, the concentration at half-maximal activity (AC50) in test [8] is 7.81 µM (active); in test [14], 12 µM (active); in [16], 0.395 µM (active).
`COc1ccc2cc(S(=O)(=O)N[C@H](CC(=O)N[C@H](Cc3ccc(CN4[C@H](C)CCC[C@@H]4C)cc3)C(=O)N(C)C(C)C)c3ccc4c(c3)OCO4)ccc2c1`: the AC50 is 11.5 µM (active) in test [18]; 31.2 µM (active) in test [1]; 34.3 µM (active) in test [2]; 15 µM (active) in test [3]; 26.4 µM (active) in test [4]; 21.8 µM (active) in test [6]. The AC50 was 22 µM (active) in test [7]; 26.3 µM (active) in test [9]; 75.2 µM (active) in test [10]; 25.3 µM (active) in test [11]; 12.8 µM (active) in test [12]; 30.8 µM (active) in the test with TIMP1, TIMP1 (gene 7076). Also, the concentration at half-maximal activity (AC50) in test [13] is 21.2 µM (active); in test [15] it was 24.1 µM (active); in [16] it was 26 µM (active); in [17] it was 23.2 µM (active). Moreover, the compound was called inactive in [19] and in [14].
With `CCCCCCCCCCCO`, the result in [18], in test [1], in test [2], in test [3], in [4] and in test [6] was inactive. Further, the outcome was “inactive” in test [7]; “inactive” in test [9]; “inactive” in [10]; “inactive” in test [11]; “inactive” in test [12]; “inactive” with TIMP1, TIMP1 (gene 7076). Besides, the call in test [13], in test [14], in test [15], in test [16] and in test [17] was inactive.

As a reminder, the AC50 is the midpoint of the concentration-response curve, whichever way the signal moves.
